Laboratory results as given in PubChem BioAssay (NCI).
About 83,000 compounds went through this panel and 20% of them were active in at least one assay; those are over-represented in the sample as a whole.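 96-well plates, one dose, 48 hours. Percent growth reported; active if below 10.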 Active and inactive are the calls of the source.

Assays:
Experiment in all cases: NCI-60 one-dose screen, 48 h (100 = growth as untreated, 0 = no growth, -100 = all killed)
Conditions in all cases: 10 µM unless noted
DU-145 prostate = test system: DU-145 prostate
K-562 leukemia = test system: K-562 leukemia
MALME-3M melanoma = test system: MALME-3M melanoma
MDA-MB-231 breast = test system: MDA-MB-231 breast
RXF 393 renal = test system: RXF 393 renal
SF-268 CNS = test system: SF-268 CNS
SF-295 CNS = test system: SF-295 CNS
SF-539 CNS = test system: SF-539 CNS
UACC-257 melanoma = test system: UACC-257 melanoma
M14 melanoma = test system: M14 melanoma

Measured: growth

CCCCCc1cc[n+](CC(=O)c2ccc([N+](=O)[O-])cc2)cc1
inactive: DU-145 prostate 79.2% | K-562 leukemia 34.7% | MALME-3M melanoma 85.2% | MDA-MB-231 breast 70% | RXF 393 renal 97.6% | SF-268 CNS 87.3% | SF-295 CNS 95.2% | SF-539 CNS 96.9% | UACC-257 melanoma 35.6%

C/C(=C\c1ccc(OCC(=O)O)c(Cl)c1Cl)[N+](=O)[O-]
inactive: DU-145 prostate 108% | K-562 leukemia 88% | MALME-3M melanoma 135% | MDA-MB-231 breast 113% | RXF 393 renal 136% | SF-268 CNS 95.2% | SF-295 CNS 116% | SF-539 CNS 103% | UACC-257 melanoma 90.4%

O=[N+]([O-])c1cccc(-c2nc3sccn3c2-c2ccnc(NCCCNS(=O)(=O)c3ccc(Cl)cc3)n2)c1
inactive: DU-145 prostate 64.2% | K-562 leukemia 26.6% | MALME-3M melanoma 62.8% | MDA-MB-231 breast 70.8% | RXF 393 renal 77.9% | SF-268 CNS 69.7% | SF-295 CNS 37.2% | SF-539 CNS 84.9% | UACC-257 melanoma 47.7%

Clc1ccc2c(NC3CCC(NC4CCCCC4)CC3)ccnc2c1 (configuration not stated)
inactive: DU-145 prostate 80.9% | MALME-3M melanoma 34.6% | MDA-MB-231 breast 45.4% | RXF 393 renal 51.2% | SF-268 CNS 84.7% | SF-295 CNS 60.1%
active: K-562 leukemia 0.509% | SF-539 CNS 0.613% | UACC-257 melanoma -51.5%

O=[N+]([O-])c1ccc(-c2cn(-c3ccccc3)c(-c3ccccc3)n2)cc1
active: SF-295 CNS -21.1% | UACC-257 melanoma -2.3%
inactive: DU-145 prostate 109% | K-562 leukemia 62.5% | MALME-3M melanoma 141% | MDA-MB-231 breast 49.5% | RXF 393 renal 65.3% | SF-268 CNS 91.4% | SF-539 CNS 116%

N=C(N)c1ccc(-c2cc(Cl)cc(Cl)c2)cn1
inactive: DU-145 prostate 99.5% | K-562 leukemia 17.5% | MALME-3M melanoma 95.8% | MDA-MB-231 breast 85.6% | RXF 393 renal 41.5% | SF-268 CNS 84.9% | SF-295 CNS 98.2% | SF-539 CNS 89.6% | UACC-257 melanoma 102%

Cc1cc(C2(c3cc(C)c(O)cc3C)OS(=O)(=O)c3ccccc32)c(C)cc1O
inactive: DU-145 prostate 119% | K-562 leukemia 102% | MALME-3M melanoma 122% | MDA-MB-231 breast 100% | RXF 393 renal 114% | SF-268 CNS 103% | SF-295 CNS 107% | SF-539 CNS 105% | UACC-257 melanoma 87.7%

FC(F)(F)c1cccc(-c2cn3c(ccc4ccccc43)n2)c1
inactive: DU-145 prostate 106% | K-562 leukemia 86.5% | MALME-3M melanoma 102% | MDA-MB-231 breast 79.2% | RXF 393 renal 115% | SF-268 CNS 98.7% | SF-295 CNS 88.5% | SF-539 CNS 99.5% | UACC-257 melanoma 114%

COc1cc2c(cc1OCCCN1CCN(CCCn3c4ccccc4c4ccccc43)CC1)N=C[C@@H]1CCCN1C2=O
active: DU-145 prostate -85.9% | K-562 leukemia -50.1% | MALME-3M melanoma -82.5% | MDA-MB-231 breast -69.3% | RXF 393 renal -78.3% | SF-268 CNS -87.8% | SF-295 CNS -92.3% | SF-539 CNS -91.3% | UACC-257 melanoma -70.3%

N=C(N)c1ccc(-c2ccc(-c3ccc4ccccc4c3)s2)cc1
active: K-562 leukemia 1.51%
inactive: DU-145 prostate 99.6% | MALME-3M melanoma 105% | MDA-MB-231 breast 95.4% | RXF 393 renal 61.6% | SF-268 CNS 94.7% | SF-295 CNS 102% | SF-539 CNS 97% | UACC-257 melanoma 106% | M14 melanoma 99.6%

CCCCCCCCCCCCNC(=O)[C@H]1CSC(c2cc3ccccc3s2)N1 (some centres not stated)
inactive: MALME-3M melanoma 15.4% | SF-295 CNS 18.9% | UACC-257 melanoma 17.6%
active: DU-145 prostate -57.1% | K-562 leukemia -55.8% | MDA-MB-231 breast -86.9% | RXF 393 renal -78.5% | SF-268 CNS -74% | SF-539 CNS -68.1% | M14 melanoma -89%

Nc1cccc(-c2nc3sccn3c2-c2ccnc(NCCCNS(=O)(=O)c3cccc4ccccc34)n2)c1
inactive: DU-145 prostate 47.9% | K-562 leukemia 22.6% | MALME-3M melanoma 62.2% | MDA-MB-231 breast 39.5% | RXF 393 renal 57.4% | SF-268 CNS 49.2% | SF-295 CNS 38.3% | SF-539 CNS 65.9% | UACC-257 melanoma 47.9% | M14 melanoma 43.8%

COC1=C(OC)C(=O)C(CCCCCCCCCC[P+](c2ccccc2)(c2ccccc2)c2ccccc2)=C(C)C1=O
active: DU-145 prostate 6.01% | K-562 leukemia -48.9% | MALME-3M melanoma -86.3% | MDA-MB-231 breast -39.6% | RXF 393 renal -56.7% | SF-268 CNS -61.6% | SF-295 CNS -52.6% | SF-539 CNS -25.1% | UACC-257 melanoma -61.2%

C=C[C@@H]1C[C@@H]2Cc3c(C)cc(C)cc3N1O2
inactive: DU-145 prostate 108% | K-562 leukemia 89.8% | MALME-3M melanoma 77% | MDA-MB-231 breast 113% | RXF 393 renal 98.3% | SF-268 CNS 93% | SF-295 CNS 92.1% | SF-539 CNS 96.6% | UACC-257 melanoma 101% | M14 melanoma 104%

C=C1CCC2C3(C)COC(C)(C)OC3CCC2(C)C1C/C=C1/C(=O)OCC1Oc1ccccc1OC (configuration not stated)
inactive: DU-145 prostate 78.9% | K-562 leukemia 21.7% | MALME-3M melanoma 112% | MDA-MB-231 breast 103% | RXF 393 renal 93.3% | SF-268 CNS 99.7% | SF-295 CNS 101% | SF-539 CNS 83% | UACC-257 melanoma 85.3% | M14 melanoma 72.3%

COc1cc(-c2nc(N=Nc3c(O)[nH]c4ccc(Br)cc34)[nH]c(=O)c2C#N)cc(OC)c1OC
inactive: DU-145 prostate 103% | K-562 leukemia 90.9% | MALME-3M melanoma 94.9% | MDA-MB-231 breast 93.9% | RXF 393 renal 102% | SF-268 CNS 101% | SF-295 CNS 91.1% | SF-539 CNS 96% | UACC-257 melanoma 91.9% | M14 melanoma 97.1%

Cc1ccc(S(=O)(=O)Nc2c(Br)cc(Br)cc2C(N)=O)cc1
inactive: DU-145 prostate 113% | K-562 leukemia 119% | MALME-3M melanoma 87.4% | MDA-MB-231 breast 103% | RXF 393 renal 93.1% | SF-268 CNS 109% | SF-295 CNS 97.3% | SF-539 CNS 101% | UACC-257 melanoma 107% | M14 melanoma 94.5%

CC(C)C(C(=O)NCCN1CCOCC1)N1C(=O)/C(=C/c2ccc(Br)cc2)SC1=S (configuration not stated)
inactive: DU-145 prostate 108% | K-562 leukemia 96% | MALME-3M melanoma 106% | MDA-MB-231 breast 108% | RXF 393 renal 125% | SF-268 CNS 94.2% | SF-295 CNS 102% | SF-539 CNS 98.6% | UACC-257 melanoma 106% | M14 melanoma 90.7%

Cc1nn(-c2ccc(Cl)cc2)c2ncnc(N/N=C/c3cccc([N+](=O)[O-])c3)c12
inactive: DU-145 prostate 68.7% | K-562 leukemia 17.4% | MALME-3M melanoma 97.2% | MDA-MB-231 breast 102% | RXF 393 renal 110% | SF-268 CNS 58% | SF-295 CNS 101% | SF-539 CNS 106% | UACC-257 melanoma 103%

NC1N=C(SCC(=O)N2CCN(c3cc4c(cc3F)c(=O)c(C(=O)O)cn4C3CC3)CC2)NC(=O)/C1=C/c1ccc(Cl)cc1 (configuration not stated)
inactive: DU-145 prostate 112% | K-562 leukemia 99.2% | MALME-3M melanoma 108% | MDA-MB-231 breast 104% | RXF 393 renal 110% | SF-268 CNS 96.2% | SF-295 CNS 94.4% | SF-539 CNS 97.8% | UACC-257 melanoma 105% | M14 melanoma 104%

COc1ccc(-c2nc(/C=C3/C(=O)Nc4ccc(F)cc43)c3ccccn23)cc1
inactive: DU-145 prostate 102% | K-562 leukemia 87.2% | MALME-3M melanoma 130% | MDA-MB-231 breast 89.2% | RXF 393 renal 112% | SF-268 CNS 107% | SF-295 CNS 140% | SF-539 CNS 117% | UACC-257 melanoma 102% | M14 melanoma 106%

CCO/C=N/C1=C(C#N)C(c2ccc(Cl)cc2)c2c(c3ccccc3n(C)c2=O)O1 (configuration not stated)
inactive: DU-145 prostate 95.1% | K-562 leukemia 19.6% | MALME-3M melanoma 55.7% | MDA-MB-231 breast 51.2% | RXF 393 renal 56.8% | SF-268 CNS 80% | SF-295 CNS 57.3% | SF-539 CNS 72.2% | UACC-257 melanoma 90.3% | M14 melanoma 57.2%

COc1cc([N+](=O)[O-])c2ncccc2c1O
inactive: K-562 leukemia 130% | MDA-MB-231 breast 98.6% | RXF 393 renal 93.3% | SF-268 CNS 88.2% | SF-539 CNS 24.3% | UACC-257 melanoma 48%
active: DU-145 prostate 8.92% | MALME-3M melanoma -25.9% | SF-295 CNS 3.61%

COc1cccc(CC(C)=C(c2ccc(OCCN(C)C)cc2)c2ccc(OCCN(C)C)cc2)c1
inactive: DU-145 prostate 22.1% | SF-295 CNS 22.8%
active: K-562 leukemia -61.4% | MALME-3M melanoma -93% | MDA-MB-231 breast -75.4% | RXF 393 renal -62.6% | SF-268 CNS -32.9% | SF-539 CNS -93.1% | UACC-257 melanoma -74.5% | M14 melanoma -80.5%

N=C(N)c1ccc(-c2ccc(-c3ccc(-c4cccs4)s3)s2)cc1
inactive: DU-145 prostate 90.4% | K-562 leukemia 58% | MALME-3M melanoma 85% | MDA-MB-231 breast 81.1% | RXF 393 renal 80.7% | SF-268 CNS 93.5% | SF-295 CNS 101% | SF-539 CNS 88.5% | UACC-257 melanoma 99.3% | M14 melanoma 100%

Cn1ccc(=O)c(S(N)(=O)=O)c1
inactive: DU-145 prostate 119% | K-562 leukemia 93.4% | MALME-3M melanoma 95.5% | MDA-MB-231 breast 101% | RXF 393 renal 85.8% | SF-268 CNS 100% | SF-295 CNS 102% | SF-539 CNS 103% | UACC-257 melanoma 109%

CC(C)(C)n1cc(-c2ccnc(NCCCNS(=O)(=O)c3ccc(F)cc3)c2)c(-c2cccc(O)c2)n1
active: K-562 leukemia 9.04%
inactive: DU-145 prostate 63.4% | MALME-3M melanoma 38.1% | MDA-MB-231 breast 33.2% | RXF 393 renal 38.7% | SF-268 CNS 51.4% | SF-295 CNS 26.8% | SF-539 CNS 28.4% | UACC-257 melanoma 50.1% | M14 melanoma 29%

Cn1c(=O)cc(NC(=O)CN2CCN(c3cc4c(cc3F)c(=O)c(C(=O)O)cn4C3CC3)CC2)[nH]c1=O
inactive: DU-145 prostate 103% | K-562 leukemia 100% | MALME-3M melanoma 104% | MDA-MB-231 breast 98.5% | RXF 393 renal 102% | SF-268 CNS 92.7% | SF-295 CNS 101% | SF-539 CNS 102% | UACC-257 melanoma 100% | M14 melanoma 96.5%
